Measurements taken from PubChem BioAssay (EPA / NIEHS).
Several values for one entry are separate records, joined by “and”; a condition that tells them apart may be missing. Equal entries are not always repeated. A structure can be active in one record and inactive in another. Activity calls are given as the source filed them. How the source made its calls: active means hit-call score of the fitted dose curve at least 0.9, where 1 is the maximum; inactive means score below 0.9.

Read-out: E-selectin (Homo sapiens) (UniProt P16581)
Test: BSK_LPS_Eselectin: BioMAP Diversity Plus: LPS Assay for Eselectin Biomarker Activity (AID 2283077)
Details: primary human HUVEC with PBMC; actives raise or lower the signal
Protocol: BSK_LPS is a cell-based, multiplexed-readout assay that uses umbilical vein endothelium and peripheral blood mononuclear cells, a human vascular primary cell co-culture, with measurements taken at 24 hours after chemical dosing in a 96-well plate.BSK_LPS_Eselectin is an assay component measured in the BSK_LPS assay. It measures E-selectin antibody related to regulation of gene expression using ELISA technology.Data from the assay component BSK_LPS_Eselectin was analyzed into 1 assay endpoint. This assay endpoint, BSK_LPS_Eselectin, was analyzed with bidirectional fitting relative to DMSO as the negative control and baseline of activity. Using a type of binding reporter, gain or loss-of-signal activity can be used to understand changes in the signaling as they relate to the gene SELE. Furthermore, this assay endpoint can be referred to as a primary readout, because this assay has produced multiple assay endpoints where this one serves a signaling function. To generalize the intended target to other relatable targets, this assay endpoint is annotated to the cell adhesion molecules intended target family, where the subfamily is selectins.
The levels of cell surface (or secreted, indicated by the prefix "s") biomarker endpoints were measured by ELISA. Overt cytotoxicity to cells in confluent adherent cultures (all systems other than the BT system) was assessed by measuring total protein levels using sulforhodamine B (SRB) staining in parallel cultures at the time of biomarker measurements, indicated as SRB endpoints. For proliferation assays for adherent cell types, individual cell types are cultured at sub-confluence and relative cell numbers quantified by SRB staining at time points optimized for each system (48 h: 3C and CASM3C systems; 72 h: BT and HDF3CGF systems; 96 h: SAg system). SRB was performed by staining cells with 0.1% SRB after fixation with 10% TCA and reading wells at 560 nm.Viability and proliferation of PBMC (T cells) was quantified by Alamar Blue reduction for the SAg and BT systems. For PBMC viability (referred to as PBMC Cytotoxicity within the assay endpoint names), cells were plated (75,000/well in a 96-well plate) and then chemical samples added for 1 h before addition of activators, SEB and TSST-1 (20 ng/mL final concentration each). Cells were incubated for 90 h. Then, Alamar Blue (20 uL/well) (Invitrogen, Cat DAL1100) was added for 6 h, and the plates were read with a fluorescence microplate reader at 546/580 nm (excitation/emission). For PBMC proliferation, cells were plated and activated as above but incubated for only 16 h prior to addition of Alamar Blue. Plates were read after 6 h.

Chain of E-selectin (Homo sapiens) (P16581 whole entry, looked up): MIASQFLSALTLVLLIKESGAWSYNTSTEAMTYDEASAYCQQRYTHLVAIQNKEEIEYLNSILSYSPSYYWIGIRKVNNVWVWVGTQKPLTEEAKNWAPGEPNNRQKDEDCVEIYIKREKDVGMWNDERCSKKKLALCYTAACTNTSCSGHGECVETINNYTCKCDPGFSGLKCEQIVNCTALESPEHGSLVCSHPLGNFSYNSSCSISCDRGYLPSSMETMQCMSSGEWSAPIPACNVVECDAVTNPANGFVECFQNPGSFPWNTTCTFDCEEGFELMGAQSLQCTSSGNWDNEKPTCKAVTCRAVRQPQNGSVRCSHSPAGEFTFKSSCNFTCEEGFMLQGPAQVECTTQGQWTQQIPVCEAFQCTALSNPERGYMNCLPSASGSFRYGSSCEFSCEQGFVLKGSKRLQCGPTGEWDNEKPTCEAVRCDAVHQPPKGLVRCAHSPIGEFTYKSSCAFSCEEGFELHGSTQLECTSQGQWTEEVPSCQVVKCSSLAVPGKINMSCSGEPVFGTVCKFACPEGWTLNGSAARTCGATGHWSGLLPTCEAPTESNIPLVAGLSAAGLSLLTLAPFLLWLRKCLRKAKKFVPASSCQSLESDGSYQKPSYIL

SMILES	outcome	AC50
C=CC1(C)OC(=O)N(c2cc(Cl)cc(Cl)c2)C1=O (stereo not given)	inactive	
O=C(O)COc1nc(Cl)c(Cl)cc1Cl	inactive	
CCNc1nc(Cl)nc(NCC)n1	inactive	
N#Cc1cc(Br)c(O)c(Br)c1	inactive	
CC1COC(Cn2cncn2)(c2ccc(Oc3ccc(Cl)cc3)cc2Cl)O1 (stereo not given)		20 µM (active)
O=C(Nc1ccccc1)Nc1ccnc(Cl)c1	inactive	
C#CCOS(=O)OC1CCCCC1Oc1ccc(C(C)(C)C)cc1 (stereo not given)		4.28 µM (active)
CCOP(=S)(OCC)SCn1c(=O)oc2cc(Cl)ccc21		9.68 µM (active)
CCCC1COC(Cn2cncn2)(c2ccc(Cl)cc2Cl)O1 (stereo not given)	inactive	
Fc1ccc(Oc2ccnc3cc(Cl)cc(Cl)c23)cc1		34.4 µM (active)
CCNc1nc(Cl)nc(NC(C)C)n1	inactive	
C=CCC1=C(C)C(OC(=O)C2C(C=C(C)C)C2(C)C)CC1=O (stereo not given)	inactive	31.5 µM (active) and 33.3 µM (active) and 33.1 µM (active)
N#Cc1nn(-c2c(Cl)cc(C(F)(F)F)cc2Cl)c(N)c1S(=O)C(F)(F)F (stereo not given)		36.8 µM (active)
Oc1ccccc1-c1ccccc1	inactive	
CN(C)C(=S)SSC(=S)N(C)C		28.5 µM (active)
CC(Oc1ccc(Cl)cc1Cl)C(=O)O (stereo not given)	inactive	
CC1=C(C(=O)Nc2ccccc2)SCCO1	inactive	
COC(=O)C(C)Oc1ccc(Oc2ccc(Cl)cc2Cl)cc1 (stereo not given)	inactive	
CCON=C(CC)C1=C(O)CC(c2c(C)cc(C)cc2C)CC1=O (stereo not given)	inactive	

SMILES	outcome	AC50
COP(=S)(OC)Oc1nc(Cl)c(Cl)cc1Cl		32.5 µM (active)
N#CC(CCc1ccc(Cl)cc1)(Cn1cncn1)c1ccccc1 (stereo not given)	inactive	
CCCCNC(=O)n1c(NC(=O)OC)nc2ccccc21	inactive	
CC(C)(C)c1ccc(CSc2cnn(C(C)(C)C)c(=O)c2Cl)cc1	inactive	
OC(c1ccc(Cl)cc1)(c1cncnc1)c1ccccc1Cl (stereo not given)	inactive	
Cc1cc(Cl)ccc1OCC(=O)O	inactive	
CNC(=S)S		14.7 µM (active)
CCCCOC(=O)c1ccccc1C(=O)OCCCC	inactive	
CO/C=C(/C(=O)OC)c1ccccc1Oc1cc(Oc2ccccc2C#N)ncn1	inactive	10.9 µM (active) and 5.78 µM (active) and 5.72 µM (active)
CCc1nn(C)c(C(=O)NCc2ccc(C(C)(C)C)cc2)c1Cl		20 µM (active)
CS/C(C)=N/OC(=O)N(C)SN(C)C(=O)O/N=C(\C)SC		34.7 µM (active)
COc1nc(NC(C)C)nc(NC(C)C)n1	inactive	
CCCN(CCC)c1c([N+](=O)[O-])cc(S(N)(=O)=O)cc1[N+](=O)[O-]	inactive	36.9 µM (active) and 32.6 µM (active) and 36.7 µM (active)
CCOc1cc(Oc2ccc(C(F)(F)F)cc2Cl)ccc1[N+](=O)[O-]	inactive	
Cc1c(F)c(F)c(COC(=O)C2C(/C=C(\Cl)C(F)(F)F)C2(C)C)c(F)c1F (stereo not given)	inactive	
CCCCC(CC)COC(=O)c1ccccc1C(=O)OCC(CC)CCCC (stereo not given)	inactive	
CC(C)C1(C)N=C(c2nc3ccccc3cc2C(=O)O)NC1=O (stereo not given)	inactive	
O=C(O)c1nc(Cl)ccc1Cl	inactive	
